Data on seven molecules can be found in PubChem BioAssay (NCATS).

Assay [1] has as its target Mitogen-activated protein kinase 10 (Mus musculus) (UniProt Q61831). In words: JNK3 AlphaScreen Assay (AID 530; active means well fitted curve in either direction with a large enough effect, not every such curve was filed as active;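 further: kinase came from lysate of stimulated human HepG2 cells; on the % scale 0 is the no-effect control and ±100 the full control effect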). Particulars: JNK3 lysate, c-Jun phosphorylation; series mostly up to 57.1 µM. An outline of the steps: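 Biotinylated GST-cJun(1-79) served as substrate for JNK3 in HepG2 lysates stimulated with IL-1beta and TNF-alpha. ATP was 10 uM final, pH 7.6. Ser73 phosphorylation was quantified by AlphaScreen (680 nm excitation).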
(In general: In Alpha technology, singlet oxygen from a donor bead excites a nearby acceptor bead.)

Assay [2] can be described thus: Cell Viability - BJ (AID 421; calls by dose curve;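 further: potency means the concentration at half of the fitted maximal effect; cells exposed to compound for 40 hours at 37 °C before readout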). Particulars: BJ fibroblast viability, qHTS. The procedure, abridged:
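Cytotoxicity in human BJ foreskin fibroblasts is scored as loss of cellular ATP after a 40-hour exposure, measured by luciferase luminescence. Controls are DMSO and 100 uM tamoxifen.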
In general terms: Quantitative high-throughput screening tests each substance at several concentrations.

Assay [3] can be described thus: Cell Viability - Jurkat (AID 426;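 active means dose-dependent loss of cell ATP signal giving a full or clear fitted curve, ranked by lower potency value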;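 further: potency means the concentration at half of the fitted maximal effect; cells exposed to compound for 40 hours at 37 °C before ATP read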). Particulars: qHTS. The procedure, abridged:
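Cytotoxicity was scored as loss of cellular ATP, measured by luciferase-based luminescence, in Jurkat clone E6-1 cells after 40 h compound treatment; tamoxifen and doxorubicin served as positive controls.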

Assay [4] can be described thus: Cell Viability - Hek293 (AID 427;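 active means compounds whose dose-response curve shows a full or clear partial loss of cell viability, called from curve shape rather than a numeric limit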;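 further: potency means the concentration at half of the fitted maximal effect; cells exposed to compound for 40 hours at 37 °C before reading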). To be noted: qHTS. The procedure, abridged:
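qHTS, human embryonic kidney (adenovirus-transformed) cells; 40 hr cpd, 37 °C; CellTiter-Glo ATP luminescence. Norm: DMSO = 0, 100 uM tamoxifen = 100% inhibition. Hill-fit AC50.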

A short description of assay [5]: Cell Viability - HepG2 (AID 433; calls by dose curve;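 further: potency means the concentration at half of the fitted maximal effect; potency for ATP loss meaning cytotoxicity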). Particulars: qHTS. An outline of the steps:
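Cytotoxicity is scored as loss of intracellular ATP in HepG2 cells exposed to compounds for 40 h. Concentration-response curves, normalized to DMSO and 100 uM tamoxifen, give AC50 values.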

Assay [6] can be described thus: Cell Viability - MRC5 (AID 434; calls by dose curve;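 further: potency means the concentration at half of the fitted maximal effect; cells exposed to compound for 40 hours at 37 °C; potency reflects cytotoxicity seen as loss of intracellular ATP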). To be noted: MRC5 lung fibroblast viability, qHTS. An outline of the steps:
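Decrease in intracellular ATP, quantified by luciferase light output, reflects compound toxicity toward MRC5 cells exposed for 40 hr in complete culture medium. Concentration-response curves, scaled between DMSO and 100 uM tamoxifen, gave AC50 values.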

Assay [7] is described as follows: Cell Viability - SK-N-SH (AID 435; calls by dose curve;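 further: potency means the concentration at half of the fitted maximal effect; compound exposure lasted 40 h at 37 °C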). To be noted: SK-N-SH neuroblastoma cell viability qHTS. The procedure, abridged:
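Cells seeded at 1500 per well and incubated 5 hr at 37 °C. Compound added, then 40 hr at 37 °C. CellTiter-Glo added, 20 min at room temperature, luminescence read.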

The nature of assay [8]: Cell Viability - NIH 3T3 (AID 541).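 Further: plate controls were DMSO alone for no effect and tamoxifen positive control for full effect; nearly all actives have a fitted effect of over 25% in size.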 Particulars: NIH 3T3 cell viability, qHTS; activity change, negative = cytotoxicity: at 92.2 µM (top of the series). An outline of the steps: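 In this cytotoxicity screen, acute toxicity is scored as an ATP drop measured by CellTiter-Glo in NIH 3T3 fibroblasts following a 40 hr, 37 °C incubation with compound.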
The nature of assay [9]: Cell Viability - H-4-II-E (AID 543). Further: on the % scale 0 is the no-effect control and ±100 the full control effect; nearly all actives have a fitted effect of over 35% in size. Particulars: H-4-II-E rat hepatoma viability; series mostly up to 92.2 µM. An outline of the steps: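 AC50 from Hill-modelled qHTS concentration-response curves. H-4-II-E rat hepatoma cells in complete medium, 40 hr exposure at 37 °C, viability by CellTiter-Glo ATP luminescence.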
Assay [10] can be described thus: Cell Viability - Mesenchymal (AID 546).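 Further: cells exposed to compound for 40 hours before reading.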 To be noted: mesenchymal cells viability, qHTS; activity change, negative = cytotoxicity: at 91.7 µM (top of the series). The procedure, abridged:
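In this qHTS cytotoxicity format, glomerulus-derived human mesenchymal kidney cells received compound for 40 hr, then luciferase-based ATP quantitation. Concentration-response data were fitted with the Hill equation.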

A short description of assay [11]: Cellular Toxicity (caspase-3) HepG2 (AID 654).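 Further: cells exposed to compound for 16 hours before reading.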 To be noted: HepG2 caspase-3 activation, luminescence, 0% = DMSO only, 100% = tamoxifen; series mostly up to 92.2 µM. The procedure, abridged: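 Concentration-response AC50 values reflect caspase-3/7 induction in HepG2 cells after 16 hours of compound exposure, quantified by luminescence from liberated aminoluciferin and referenced to 100 uM tamoxifen as full stimulation.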

A short description of assay [12]: Cellular Toxicity (caspase-3) HUV-EC-C (AID 656). To be noted: HUV-EC-C cells, caspase-3 activation (apoptosis), vehicle = 0, 100 µM tamoxifen = 100%; series mostly up to 92.2 µM. The procedure, abridged:
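Read-out: luminescence proportional to caspase 3/7 activity, measured 20 min after adding Caspase-Glo 3/7 reagent. Cells (HUV-EC-C) had received compound for 16 hr at 37°C. Increases relative to DMSO and 100 uM tamoxifen gave concentration-response AC50 values.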

Assay [13] in a line: Cellular Toxicity (caspase-3) BJ (AID 658). To be noted: BJ fibroblasts, luminescence, normalized: DMSO 0%, staurosporine 100%; series mostly up to 91.7 µM. The procedure, abridged: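 Plated BJ cells (1000/well) rested 5 hr, received compound for 16 hr at 37 °C, then Caspase-Glo 3/7 reagent for 1 hr at room temperature before luminescence reading.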
Assay [14] in a line: Cellular Toxicity (caspase-3) MRC-5 (AID 659). Particulars: MRC-5 cells, luminescence, normalized: DMSO 0%, 10 µM staurosporine 100%; series mostly up to 91.7 µM. An outline of the steps:
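Apoptosis readout in MRC-5 cells: luciferase light generated after caspase 3/7 cleaves a peptide-aminoluciferin substrate, measured post 16 hr compound incubation at 37 °C.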

Assay [15] in a line: Cellular Toxicity (caspase-3) Mesangial (AID 660).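 Further: cells exposed to compound for 16 h before the caspase read.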 Particulars: mesangial cells, normalized: DMSO 0%, 100 µM tamoxifen 100%; series mostly up to 91.7 µM. An outline of the steps: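 AC50 values come from Hill-equation fits of caspase 3/7 activation, measured as Caspase-Glo luminescence in human glomerular mesangial cells exposed to compound for 16 h at 37 °C; 100% set by 100 uM tamoxifen.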

Assay [16] in a line: Cellular Toxicity (caspase-3) Hek293 (AID 664).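 Further: cells exposed to compound for 16 h at 37 °C before readout.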 Particulars: HEK293 caspase-3 activation, DMSO = 0%, 100 µM tamoxifen = 100%; series mostly up to 92.2 µM. The procedure, abridged: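 Apoptosis readout: Caspase-Glo 3/7 signal in human HEK293 cells following 16-hour compound incubation. Responses scaled between DMSO baseline and 100 uM tamoxifen.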
The nature of assay [17]: Cellular Toxicity (caspase-3) Renal Proximal Tubule (AID 667).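 Further: cells exposed to compound for 16 hours at 37 °C before detection.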 Particulars: renal proximal tubule cells, primary cells freshly taken from rat, solvent-only wells 0%, staurosporine 100%; series mostly up to 91.7 µM. An outline of the steps: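 In qHTS format, rat primary proximal tubule cells seeded at 1000 per well are exposed to compounds for 16 hours at 37 °C. An increase in Caspase-Glo 3/7 luminescence indicates caspase activation.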

The nature of assay [18]: qHTS Assay for Identification of Small Molecule Inducers of Hypoxia Response (AID 2120; active means well fitted curve in the direction sought with a large enough effect in the signal ratio, with a control signal flat, not every such curve was filed as active; the % refers to the signal ratio; further: 0% is about no effect). Particulars: hypoxia response reporter cells, beta-lactamase ratio readout; series mostly up to 104 µM. The procedure, abridged:
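HRE-bla ME-180, 2500 cells/well, 0.5% dialyzed FBS medium; cpd titration, 17 h 37 degrees C; CCF4 2.5 h RT; Ex 405, Em 460/530 ratio -> %Activity, AC50.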

Assay [19] in a line: qHTS assay for small molecule antagonists of retinoid X receptor alpha signaling (AID 588546).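 Further: cells stimulated with 9-cis-retinoic acid as agonist; on the % scale 0 is the no-effect control and ±100 the full control effect.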 Particulars: HEK293T RXRa-UAS-bla, beta-lactamase ratio, antagonist mode; measured here: W530 green channel, cytotoxicity proxy. The procedure, abridged: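 Beta-lactamase reporter inhibition, read as CCF4 fluorescence ratio (ex 405, em 460/530 nm) after 2 h at RT. HEK293T UAS-bla cells, 2500/well, were stimulated with 9-cis-RA at 500 or 100 nM final alongside test compound for 18 h at 37 C.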

Assay [20] deals with Peroxisome proliferator-activated receptor alpha (Homo sapiens) (UniProt Q07869). In words: qHTS assay for small molecule agonists of the peroxisome proliferator-activated receptor alpha (PPARalpha) signaling pathway (AID 651778). Further: % of control where 0% means no effect. Particulars: PathHunter PPARalpha complementation, chemiluminescence, 6 h; max response: stronger effect = higher value. The procedure, abridged: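 Cells plated at 2,000/well and held overnight at 37 C, 5% CO2, then compound added by pin tool for 6 hr; after PathHunter detection reagent and 60 min at room temperature, chemiluminescence from enzyme complementation was read.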

“And” between values parts separate entries of the source, which are not always exact repeats. Identical values can stand only once. Results filed as inconclusive are left out. The source made the active and inactive calls. Unless noted, the call rests on the fitted dose curve; in most records, active means well fitted curve in the direction sought with a large enough effect; inconclusive means small, poorly fitted or top-dose-only effect, or another doubt; inactive means no such curve, though single readings can be large; an effect the other way counts as inactive or inconclusive.

Sequence of Peroxisome proliferator-activated receptor alpha (Homo sapiens) (Q07869 whole entry, looked up): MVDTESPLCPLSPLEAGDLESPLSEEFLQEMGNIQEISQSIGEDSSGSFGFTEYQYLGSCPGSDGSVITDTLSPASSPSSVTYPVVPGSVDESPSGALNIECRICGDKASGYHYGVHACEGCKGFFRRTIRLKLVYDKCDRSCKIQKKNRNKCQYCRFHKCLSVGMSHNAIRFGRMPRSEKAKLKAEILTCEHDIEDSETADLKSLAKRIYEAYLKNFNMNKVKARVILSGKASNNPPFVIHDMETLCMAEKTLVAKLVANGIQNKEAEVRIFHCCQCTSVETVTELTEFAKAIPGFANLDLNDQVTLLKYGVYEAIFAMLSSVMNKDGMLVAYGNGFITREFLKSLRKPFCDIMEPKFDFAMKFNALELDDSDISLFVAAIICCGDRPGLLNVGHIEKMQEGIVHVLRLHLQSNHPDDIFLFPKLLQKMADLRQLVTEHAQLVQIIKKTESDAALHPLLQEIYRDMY

Consider `COc1ccc2[nH]cc(CCNc3nc(-c4ccccc4OC)nc4ccccc34)c2c1`, for which the Potency result in assay [1] is “inactive”.
Turning to `Cc1ccccc1C`, the Potency in assay [2], in assay [3], in assay [4], in assay [5], in assay [6] and in assay [7] was > 92 µM (inactive) in each case. Besides, the Potency entry in [8] and in assay [9] was “inactive” in each case. Also, the activity change, negative = cytotoxicity in [10] is -15.1% (inactive) and 9.28% (inactive). The call in [11], in [12], in [13], in assay [14], in [15] and in [16] was inactive. Moreover, the result in assay [17] and in assay [18] was inactive. Moreover, the max response in assay [19] was -1.73% and -2.63%; in [20], 1.03% (inactive) and -0.383% (inactive).
Consider `c1ccc2c(c1)c1cccc3ccc4cccc2c4c31`, for which the Potency in [2], in [3], in assay [4], in [5], in assay [6] and in assay [7] was > 92 µM (inactive) in each case. Moreover, the Potency result in [1], in assay [8] and in [9] was “inactive” in each case. In addition, the activity change, negative = cytotoxicity in assay [10] is 2.17% (inactive). The call in [11], in assay [12], in assay [13], in assay [14], in [15] and in assay [16] was inactive. Further, the outcome in assay [17] and in assay [18] was inactive. In addition, the max response is -0.47% and 10% in [19]; -2.3% (inactive) and -3.04% (inactive) in assay [20].
Regarding `Cc1ccc([N+](=O)[O-])c(C)c1`, the Potency in [2], in [3], in assay [4], in [5], in [6] and in assay [7] was > 92 µM (inactive) each time. For the same molecule, the Potency result in assay [8] and in assay [9] was “inactive” in each case. Further, the activity change, negative = cytotoxicity in assay [10] is 1.9% (inactive). For the same molecule, the molecule was called inactive in assay [11], in assay [12], in assay [13], in assay [14], in assay [15] and in assay [16]. The molecule was classed as inactive in assay [17] and in [18]. The max response in [19] was -2.42% and -7.16%; in [20], -4.28% (inactive) and -0.811% (inactive).
For the molecule `CN(Cc1ccco1)c1nc(-c2cccnc2)nc2ccccc12`, the Potency entry in assay [1] was “inactive”.
`CN(C)C=O`: the Potency in assay [2], in assay [3], in assay [4], in [5], in assay [6] and in assay [7] was > 92 µM (inactive) in each case. Besides, the Potency entry in assay [1], in assay [8] and in [9] was “inactive” each time. In addition, the activity change, negative = cytotoxicity in assay [10] is 4.53% (inactive) and 11.4% (inactive). Besides, the result in [11], in [12], in [13], in assay [14], in [15] and in assay [16] was inactive. Moreover, the molecule was classed as inactive in assay [17] and in assay [18]. For the same molecule, the max response was 4.64% and -5.61% in assay [19]; 18% (inactive) and -2.47% (inactive) and -1.42% (inactive) in [20].
As for `C=Cc1ccccc1Cl`, the Potency in [2], in assay [3], in [4], in assay [5], in assay [6] and in [7] was > 92 µM (inactive) throughout. The Potency entry in assay [1], in [8] and in assay [9] was “inactive” in each case. Also, the activity change, negative = cytotoxicity in [10] is 4.39% (inactive). The molecule was classed as inactive in assay [11], in assay [12], in assay [13], in [14], in assay [15] and in assay [16]. Besides, the outcome in assay [17] and in assay [18] was inactive. In addition, the max response in assay [19] was -3.63%; in [20], -0.389% (inactive).
